Drawing on article PMC7862700, “An all-to-all approach to the identification of sequence-specific readers for epigenetic DNA modifications on cytosine”, this text covers binding signal for one sequence.

Holding throughout (assay): DAPPL (digital affinity profiling via proximity ligation, sequencing); 10 mM Tris-HCl pH 7.5, 50 mM NaCl, 1 mM DTT, 4% glycerol, room temperature, 30 min; GST-TFs on glutathione beads, 16-mer random dsDNA library, 0.1% formaldehyde crosslink after washing; high values mean tight binding
Holding throughout (conditions): protein: recombinant; tags: N-terminal GST; dsDNA, one strand shown

One test has as its target T1, FLI1 (Homo sapiens, UniProt Q01543 1-452).
T1 sequence: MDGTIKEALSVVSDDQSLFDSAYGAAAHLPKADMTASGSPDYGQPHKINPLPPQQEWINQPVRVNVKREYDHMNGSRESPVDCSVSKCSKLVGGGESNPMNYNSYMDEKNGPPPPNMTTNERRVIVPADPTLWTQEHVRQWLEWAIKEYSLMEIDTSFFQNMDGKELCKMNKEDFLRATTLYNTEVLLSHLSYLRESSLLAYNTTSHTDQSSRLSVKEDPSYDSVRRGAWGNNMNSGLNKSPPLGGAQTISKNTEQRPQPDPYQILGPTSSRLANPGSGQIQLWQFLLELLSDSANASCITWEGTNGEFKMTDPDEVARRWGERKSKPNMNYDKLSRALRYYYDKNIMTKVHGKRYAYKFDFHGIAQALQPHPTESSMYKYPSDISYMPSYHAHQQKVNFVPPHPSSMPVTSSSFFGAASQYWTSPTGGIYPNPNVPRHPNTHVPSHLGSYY
Summed up:
(§1)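 Beads coated with glutathione captured GST-fused human transcription factors that had been expressed in yeast, and the factors were then given DNA barcodes and pooled with a tag-only sample. The pools were incubated with 200 nmole of a random double-stranded 16-mer DNA library in Tris/NaCl/DTT/glycerol buffer for 30 min at room temperature, washed, crosslinked with 0.1% formaldehyde and proximity-ligated with BsaI/T4 ligase at 37 °C for 1 h. PCR amplification and Illumina NextSeq500 sequencing came last. Binding signal is each hexamer's read frequency for a factor divided by its frequency for the tag-only sample.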

A further test addresses T2, ELK1 (Homo sapiens, UniProt P19419 1-428).
T2 sequence: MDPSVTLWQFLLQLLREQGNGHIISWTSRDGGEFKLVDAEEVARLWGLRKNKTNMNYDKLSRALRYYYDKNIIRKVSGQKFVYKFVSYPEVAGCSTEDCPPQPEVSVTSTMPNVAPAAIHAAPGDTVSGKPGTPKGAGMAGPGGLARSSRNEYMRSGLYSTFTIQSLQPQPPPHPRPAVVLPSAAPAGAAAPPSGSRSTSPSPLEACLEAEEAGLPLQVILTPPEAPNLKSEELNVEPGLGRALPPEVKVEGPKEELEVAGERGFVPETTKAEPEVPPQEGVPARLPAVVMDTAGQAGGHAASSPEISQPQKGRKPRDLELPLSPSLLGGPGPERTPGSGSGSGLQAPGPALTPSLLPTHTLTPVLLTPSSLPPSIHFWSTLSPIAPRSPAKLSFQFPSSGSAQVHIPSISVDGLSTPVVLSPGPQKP
In outline: as §1

In another test the target is T3, GABPA (Homo sapiens, UniProt Q06546 1-454).
T3 sequence: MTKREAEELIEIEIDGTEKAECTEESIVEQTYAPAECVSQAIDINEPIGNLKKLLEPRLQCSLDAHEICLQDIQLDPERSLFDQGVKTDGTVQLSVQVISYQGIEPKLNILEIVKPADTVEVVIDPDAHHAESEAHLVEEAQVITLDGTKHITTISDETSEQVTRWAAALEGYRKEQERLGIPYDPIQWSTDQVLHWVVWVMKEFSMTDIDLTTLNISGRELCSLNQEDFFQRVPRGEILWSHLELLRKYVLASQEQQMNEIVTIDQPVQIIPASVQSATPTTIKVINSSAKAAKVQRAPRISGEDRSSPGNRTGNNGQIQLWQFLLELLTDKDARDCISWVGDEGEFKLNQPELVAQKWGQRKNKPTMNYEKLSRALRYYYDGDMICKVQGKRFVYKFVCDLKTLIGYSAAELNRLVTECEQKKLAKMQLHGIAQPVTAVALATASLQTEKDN
In outline:
as §1

A further test deals with T4, ERG (Homo sapiens, UniProt P11308 1-479).
T4 sequence: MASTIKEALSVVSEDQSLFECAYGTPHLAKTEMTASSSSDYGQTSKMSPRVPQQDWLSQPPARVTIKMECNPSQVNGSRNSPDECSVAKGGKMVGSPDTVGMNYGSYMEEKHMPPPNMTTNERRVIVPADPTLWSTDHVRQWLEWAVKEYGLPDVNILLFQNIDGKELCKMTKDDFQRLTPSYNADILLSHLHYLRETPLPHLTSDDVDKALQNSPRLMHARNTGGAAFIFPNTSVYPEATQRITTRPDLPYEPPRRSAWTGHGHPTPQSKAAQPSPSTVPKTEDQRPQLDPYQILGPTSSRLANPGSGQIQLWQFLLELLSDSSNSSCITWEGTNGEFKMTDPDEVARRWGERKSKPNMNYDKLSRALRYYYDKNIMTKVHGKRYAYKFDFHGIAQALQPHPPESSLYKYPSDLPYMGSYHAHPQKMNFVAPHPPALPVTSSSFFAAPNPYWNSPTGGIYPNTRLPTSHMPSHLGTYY
Summed up:
as §1

The next test concerns the target ELF1 (Homo sapiens, UniProt P32519 1-619). In outline: as §1
The target of another test is T5, EHF (Homo sapiens, UniProt Q9NZC4 1-300).
T5 sequence: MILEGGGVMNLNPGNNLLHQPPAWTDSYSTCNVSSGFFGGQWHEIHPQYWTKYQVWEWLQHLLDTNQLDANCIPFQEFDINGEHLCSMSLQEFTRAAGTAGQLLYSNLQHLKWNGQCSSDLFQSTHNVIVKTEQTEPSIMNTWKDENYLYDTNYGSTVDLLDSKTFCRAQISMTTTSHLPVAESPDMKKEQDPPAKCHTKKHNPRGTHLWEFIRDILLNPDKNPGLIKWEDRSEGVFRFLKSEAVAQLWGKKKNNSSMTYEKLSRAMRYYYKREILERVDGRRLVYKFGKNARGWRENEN
In outline: as §1

In a further test the target is SPI1 (Homo sapiens, UniProt P17947 1-270). In outline: as §1
Another test has as its target SPIB (Homo sapiens, UniProt Q01892 1-262). In outline:
as §1

The next test has as its target T6, ELK3 (Homo sapiens, UniProt P41970 1-407).
T6 sequence: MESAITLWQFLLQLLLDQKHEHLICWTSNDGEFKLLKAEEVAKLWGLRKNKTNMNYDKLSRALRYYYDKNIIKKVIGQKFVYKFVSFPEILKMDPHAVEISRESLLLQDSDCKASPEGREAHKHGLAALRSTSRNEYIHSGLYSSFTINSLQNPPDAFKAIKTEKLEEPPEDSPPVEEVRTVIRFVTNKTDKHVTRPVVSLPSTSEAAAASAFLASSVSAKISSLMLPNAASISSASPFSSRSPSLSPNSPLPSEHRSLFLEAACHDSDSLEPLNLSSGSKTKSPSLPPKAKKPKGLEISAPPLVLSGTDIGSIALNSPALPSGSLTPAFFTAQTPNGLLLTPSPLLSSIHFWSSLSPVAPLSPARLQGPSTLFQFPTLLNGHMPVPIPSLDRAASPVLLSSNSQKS
In outline:
as §1

The target in another test is T7, FEV (Homo sapiens, UniProt Q99581 1-238).
T7 sequence: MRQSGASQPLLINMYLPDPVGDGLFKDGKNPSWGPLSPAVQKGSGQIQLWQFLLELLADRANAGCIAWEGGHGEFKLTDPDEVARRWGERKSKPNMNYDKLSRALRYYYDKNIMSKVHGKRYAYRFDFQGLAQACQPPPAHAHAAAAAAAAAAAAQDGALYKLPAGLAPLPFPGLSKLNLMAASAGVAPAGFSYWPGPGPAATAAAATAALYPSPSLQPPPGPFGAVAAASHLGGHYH
Summed up:
as §1

The target in a further test is ETV5 (Homo sapiens, UniProt P41161 1-510). In outline: as §1
ETV5, sequence (P41161 whole entry): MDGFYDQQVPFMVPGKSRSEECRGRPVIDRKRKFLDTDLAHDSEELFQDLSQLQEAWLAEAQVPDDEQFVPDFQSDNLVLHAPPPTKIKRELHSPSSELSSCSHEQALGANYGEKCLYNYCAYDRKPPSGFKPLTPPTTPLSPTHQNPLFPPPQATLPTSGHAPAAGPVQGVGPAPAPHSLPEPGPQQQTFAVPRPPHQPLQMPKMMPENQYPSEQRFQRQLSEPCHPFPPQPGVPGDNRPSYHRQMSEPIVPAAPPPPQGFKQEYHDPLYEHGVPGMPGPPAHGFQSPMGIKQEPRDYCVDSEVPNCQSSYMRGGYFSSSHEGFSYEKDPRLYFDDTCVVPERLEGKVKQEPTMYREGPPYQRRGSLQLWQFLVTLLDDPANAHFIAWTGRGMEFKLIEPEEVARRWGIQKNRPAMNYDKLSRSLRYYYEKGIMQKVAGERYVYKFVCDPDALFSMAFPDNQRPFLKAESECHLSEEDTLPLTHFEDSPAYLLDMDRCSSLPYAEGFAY
For another test, the target named is T8, SPIC (Homo sapiens, UniProt Q8N5J4 1-248).
T8 sequence: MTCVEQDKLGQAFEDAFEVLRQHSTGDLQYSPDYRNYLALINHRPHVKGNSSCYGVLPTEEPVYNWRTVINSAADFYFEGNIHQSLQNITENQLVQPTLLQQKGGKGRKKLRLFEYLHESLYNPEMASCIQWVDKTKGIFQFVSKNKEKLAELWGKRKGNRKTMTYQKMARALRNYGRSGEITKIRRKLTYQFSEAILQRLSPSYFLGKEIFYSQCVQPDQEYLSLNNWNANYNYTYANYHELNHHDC
Summed up:
as §1

Another test deals with ELF4 (Homo sapiens, UniProt Q99607 1-663). In outline: as §1
ELF4, sequence (Q99607 whole entry): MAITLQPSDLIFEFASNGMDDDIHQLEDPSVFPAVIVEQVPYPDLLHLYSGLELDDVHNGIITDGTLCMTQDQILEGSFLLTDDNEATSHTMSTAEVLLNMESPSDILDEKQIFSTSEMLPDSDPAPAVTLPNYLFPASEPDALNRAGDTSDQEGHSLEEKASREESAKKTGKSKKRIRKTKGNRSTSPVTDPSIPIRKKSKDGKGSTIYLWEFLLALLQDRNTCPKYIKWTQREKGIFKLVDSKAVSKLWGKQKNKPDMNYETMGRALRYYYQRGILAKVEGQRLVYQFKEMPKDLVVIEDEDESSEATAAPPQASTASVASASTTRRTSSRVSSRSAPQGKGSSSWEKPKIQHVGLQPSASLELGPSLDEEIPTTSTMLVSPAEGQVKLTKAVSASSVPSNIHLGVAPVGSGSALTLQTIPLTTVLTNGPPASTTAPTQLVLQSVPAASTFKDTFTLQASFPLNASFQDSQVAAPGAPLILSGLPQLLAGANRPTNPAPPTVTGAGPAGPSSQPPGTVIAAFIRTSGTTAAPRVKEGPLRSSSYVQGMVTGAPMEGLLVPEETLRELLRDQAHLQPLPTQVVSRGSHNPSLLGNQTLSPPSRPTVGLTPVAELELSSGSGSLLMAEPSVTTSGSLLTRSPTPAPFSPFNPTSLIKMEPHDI
A further test addresses T9, ERF (Homo sapiens, UniProt P50548 1-548).
T9 sequence: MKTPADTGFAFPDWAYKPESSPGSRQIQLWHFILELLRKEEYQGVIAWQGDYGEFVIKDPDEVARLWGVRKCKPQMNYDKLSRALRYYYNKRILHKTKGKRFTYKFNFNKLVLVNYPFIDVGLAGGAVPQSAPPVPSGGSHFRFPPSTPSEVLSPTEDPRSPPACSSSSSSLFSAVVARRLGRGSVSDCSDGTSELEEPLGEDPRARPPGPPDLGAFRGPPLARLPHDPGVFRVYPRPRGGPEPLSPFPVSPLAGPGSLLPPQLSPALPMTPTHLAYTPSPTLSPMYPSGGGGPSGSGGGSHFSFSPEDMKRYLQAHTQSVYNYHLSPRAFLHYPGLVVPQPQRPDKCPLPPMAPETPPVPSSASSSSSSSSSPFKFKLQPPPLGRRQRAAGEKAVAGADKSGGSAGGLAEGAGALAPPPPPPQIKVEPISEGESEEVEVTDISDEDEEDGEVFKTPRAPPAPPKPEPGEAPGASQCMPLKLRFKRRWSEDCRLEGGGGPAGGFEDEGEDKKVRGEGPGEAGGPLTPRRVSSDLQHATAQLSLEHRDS
Summed up:
as §1

Another test deals with T10, ETV3L (Homo sapiens, UniProt Q6ZN32 1-361).
T10 sequence: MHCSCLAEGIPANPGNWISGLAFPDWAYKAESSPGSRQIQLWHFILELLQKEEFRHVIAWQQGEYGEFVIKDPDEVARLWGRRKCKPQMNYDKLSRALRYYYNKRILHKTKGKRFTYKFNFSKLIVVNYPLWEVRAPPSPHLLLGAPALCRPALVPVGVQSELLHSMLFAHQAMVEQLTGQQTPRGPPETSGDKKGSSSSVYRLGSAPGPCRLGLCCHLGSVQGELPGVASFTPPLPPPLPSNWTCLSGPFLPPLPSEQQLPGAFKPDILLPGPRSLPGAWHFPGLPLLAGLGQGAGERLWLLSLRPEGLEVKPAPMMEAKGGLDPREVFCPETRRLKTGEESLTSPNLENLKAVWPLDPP
Summed up: as §1

A further test has as its target T11, ETS2 (Homo sapiens, UniProt P15036 1-469).
T11 sequence: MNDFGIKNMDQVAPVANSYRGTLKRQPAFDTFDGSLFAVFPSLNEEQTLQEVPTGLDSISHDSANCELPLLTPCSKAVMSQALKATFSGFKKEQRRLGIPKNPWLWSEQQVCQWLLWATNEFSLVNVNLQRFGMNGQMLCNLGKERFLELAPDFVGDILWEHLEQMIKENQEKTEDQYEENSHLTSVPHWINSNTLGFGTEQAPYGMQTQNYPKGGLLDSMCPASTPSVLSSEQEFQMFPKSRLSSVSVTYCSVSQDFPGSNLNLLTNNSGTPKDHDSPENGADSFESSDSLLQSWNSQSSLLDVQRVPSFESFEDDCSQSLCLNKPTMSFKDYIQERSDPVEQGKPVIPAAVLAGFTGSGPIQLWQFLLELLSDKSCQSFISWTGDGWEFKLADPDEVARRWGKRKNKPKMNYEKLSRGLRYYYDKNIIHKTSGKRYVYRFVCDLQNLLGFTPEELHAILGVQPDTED
In outline:
as §1

A further test deals with T12, ELF5 (Homo sapiens, UniProt Q9UKW6-2 1-255).
T12 sequence: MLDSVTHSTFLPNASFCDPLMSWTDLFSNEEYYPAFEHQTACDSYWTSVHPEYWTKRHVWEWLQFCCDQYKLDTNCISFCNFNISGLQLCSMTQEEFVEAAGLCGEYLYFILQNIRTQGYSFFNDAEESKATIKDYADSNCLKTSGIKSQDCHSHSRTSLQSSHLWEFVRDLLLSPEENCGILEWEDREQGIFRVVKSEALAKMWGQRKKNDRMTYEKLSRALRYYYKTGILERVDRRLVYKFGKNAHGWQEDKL
Summed up:
as §1

The target of the next test is T13, ETV3 (Homo sapiens, UniProt P41162-2 1-143).
T13 sequence: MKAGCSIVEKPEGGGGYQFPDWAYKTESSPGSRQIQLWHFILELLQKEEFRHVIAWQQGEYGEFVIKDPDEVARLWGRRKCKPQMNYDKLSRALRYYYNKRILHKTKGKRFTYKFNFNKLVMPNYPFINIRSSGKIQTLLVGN
In outline: as §1

The next test addresses ETV6 (Homo sapiens, UniProt P41212 1-452). In outline: as §1

ETV6, sequence (P41212 whole entry): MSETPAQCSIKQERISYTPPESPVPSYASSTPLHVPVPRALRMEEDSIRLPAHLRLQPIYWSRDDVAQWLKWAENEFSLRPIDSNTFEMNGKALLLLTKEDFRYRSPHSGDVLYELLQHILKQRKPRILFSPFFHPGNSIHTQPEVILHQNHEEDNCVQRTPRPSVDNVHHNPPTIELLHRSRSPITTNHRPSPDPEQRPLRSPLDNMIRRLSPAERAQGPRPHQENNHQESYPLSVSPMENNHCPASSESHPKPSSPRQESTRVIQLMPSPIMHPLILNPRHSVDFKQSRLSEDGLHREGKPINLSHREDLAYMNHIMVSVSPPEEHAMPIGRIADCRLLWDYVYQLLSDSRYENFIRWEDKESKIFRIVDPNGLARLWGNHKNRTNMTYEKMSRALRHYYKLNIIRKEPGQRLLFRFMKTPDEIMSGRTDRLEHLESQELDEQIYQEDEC
ELF1, sequence (P32519 whole entry): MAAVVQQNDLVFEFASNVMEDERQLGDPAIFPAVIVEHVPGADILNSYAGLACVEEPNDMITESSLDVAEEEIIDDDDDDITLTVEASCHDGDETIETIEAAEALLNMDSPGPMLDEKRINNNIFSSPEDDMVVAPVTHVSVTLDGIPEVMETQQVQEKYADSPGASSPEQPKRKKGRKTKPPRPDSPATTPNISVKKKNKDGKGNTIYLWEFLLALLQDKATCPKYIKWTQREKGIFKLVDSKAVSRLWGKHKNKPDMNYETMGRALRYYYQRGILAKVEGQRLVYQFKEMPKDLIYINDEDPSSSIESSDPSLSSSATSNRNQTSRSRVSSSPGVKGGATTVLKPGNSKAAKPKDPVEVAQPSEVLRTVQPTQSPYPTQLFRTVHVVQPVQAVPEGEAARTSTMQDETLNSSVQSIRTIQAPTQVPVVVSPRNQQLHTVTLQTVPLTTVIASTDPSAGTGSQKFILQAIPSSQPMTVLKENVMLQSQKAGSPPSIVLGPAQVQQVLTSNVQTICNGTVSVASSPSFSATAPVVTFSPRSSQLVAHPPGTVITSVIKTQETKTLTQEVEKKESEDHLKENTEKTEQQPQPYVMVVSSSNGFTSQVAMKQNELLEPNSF
SPIB, sequence (Q01892 whole entry): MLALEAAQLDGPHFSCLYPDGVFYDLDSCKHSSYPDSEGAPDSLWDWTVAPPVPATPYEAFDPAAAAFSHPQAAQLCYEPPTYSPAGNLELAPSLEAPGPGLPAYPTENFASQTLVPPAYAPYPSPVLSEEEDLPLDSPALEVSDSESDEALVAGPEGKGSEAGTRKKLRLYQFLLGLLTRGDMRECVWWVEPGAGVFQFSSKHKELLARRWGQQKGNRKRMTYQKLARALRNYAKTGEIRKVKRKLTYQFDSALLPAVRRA

Take CATACC: the binding signal with FLI1 was 1.03 fold enrichment (6-mer frequency, TF over GST control); with ELK1 it was 1.06 fold enrichment (6-mer frequency, TF over GST control); with GABPA it was 1.11 fold enrichment (6-mer frequency, TF over GST control); with ERG, 1.03 fold enrichment (6-mer frequency, TF over GST control); with ELF1 it was 1.09 fold enrichment (6-mer frequency, TF over GST control); in the test with EHF it was 1.1 fold enrichment (6-mer frequency, TF over GST control). Moreover, the binding signal in the test with SPI1 is 1.03 fold enrichment (6-mer frequency, TF over GST control); with SPIB, 1.04 fold enrichment (6-mer frequency, TF over GST control); in the test with ELK3, 1.09 fold enrichment (6-mer frequency, TF over GST control); with FEV it was 1.07 fold enrichment (6-mer frequency, TF over GST control); with ETV5, 1.04 fold enrichment (6-mer frequency, TF over GST control); in the test with SPIC, 1.03 fold enrichment (6-mer frequency, TF over GST control). Moreover, the binding signal in the test with ELF4 is 1.1 fold enrichment (6-mer frequency, TF over GST control); with ERF, 1.03 fold enrichment (6-mer frequency, TF over GST control); in the test with ETV3L it was 1.17 fold enrichment (6-mer frequency, TF over GST control); with ETS2, 1.1 fold enrichment (6-mer frequency, TF over GST control); with ELF5, 1.04 fold enrichment (6-mer frequency, TF over GST control); with ETV3, 1.06 fold enrichment (6-mer frequency, TF over GST control). Also, the binding signal with ETV6 was 1.01 fold enrichment (6-mer frequency, TF over GST control).
